Legend:
hPUF_MT(F856A) = hPUF_MT(F856A) (UniProt Q14671 SEQ:1-349, F856A); test: EMSA; conditions: tags: MBP; label: Alexa680 at 5' and 3'; ssRNA
hPUF_MT(F865A) = hPUF_MT(F865A) (UniProt Q14671 SEQ:1-349, F865A); test: EMSA; smaller contribution than F856; conditions: tags: MBP; label: Alexa680 at 5' and 3'; ssRNA
[1] = biological target: T1, hPUF_MT(R5:A_13R)(R5:A_13Y)2(R6:C_13Y)3; test: EMSA; 13R about 10 times greater; conditions: label: Alexa680 at 5' and 3'; ssRNA
T1 chain: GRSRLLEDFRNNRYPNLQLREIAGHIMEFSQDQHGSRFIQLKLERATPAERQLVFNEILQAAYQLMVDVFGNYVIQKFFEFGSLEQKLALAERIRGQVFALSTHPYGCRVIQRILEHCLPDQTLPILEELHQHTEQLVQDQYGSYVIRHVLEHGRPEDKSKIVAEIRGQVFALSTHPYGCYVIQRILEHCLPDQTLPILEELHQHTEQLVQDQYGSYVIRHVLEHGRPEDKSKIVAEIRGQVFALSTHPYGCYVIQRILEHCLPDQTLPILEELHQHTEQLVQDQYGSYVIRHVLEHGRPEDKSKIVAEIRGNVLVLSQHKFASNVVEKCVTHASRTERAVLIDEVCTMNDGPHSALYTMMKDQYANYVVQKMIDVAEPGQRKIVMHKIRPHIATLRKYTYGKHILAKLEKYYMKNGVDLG

Sequence	binding signal (hPUF_MT(F856A))	binding signal (hPUF_MT(F865A))	binding signal [1]
CCAGAAUUGUAUAUAUUCG	~0.1 fold of WT	~0.1 fold of WT	
CCAGAAUUGCACACAUAUUCG			~0.1 fold of 13R protein

From US11472855, “RNA-binding protein” (Panitch Schwarze Belisario & Nadel LLP)
